The record followed here is PubChem BioAssay.

The term AC50 denotes the concentration giving half of the maximal activity seen. A word on the viability: it is a read-out of living cells in per cent, often relative to untreated cells.

Each structure is given as a SMILES string. Results filed as inconclusive are left out. The source made the active and inactive calls.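 How the source made its calls, unless noted: active means normalized viability below 100% at a tested concentration; inactive means the rest.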

Experiment [1] can be described thus: growth inhibition of DIPG glioma cells, dose response, cell-based, SU-DIPG-XVII, MIPE5.0, CellTiter-Glo, qHTS (AID 1347060; cut-off not given, nearly all actives have AC50 up to about 26 µM;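 on AC50: cells exposed to compound for 48 hours before viability readout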). Particulars: SU-DIPG-XVII viability, CellTiter-Glo ATP luminescence.
Experiment [2] in a line: growth inhibition of DIPG glioma cells, dose response, cell-based, SU-DIPG-XIII, MIPE4.0, CellTiter-Glo, qHTS (AID 1347061; cut-off not given, nearly all actives have AC50 up to about 37 µM;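 further: cells exposed to compound for 48 hours before readout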). The conditions noted are these: SU-DIPG-XIII viability, CellTiter-Glo ATP luminescence. For orientation: In ATP-based viability assays light output follows the ATP content of the culture.
A short description of experiment [3]: growth inhibition of DIPG glioma cells, dose response, cell-based, JHH-DIPG-1, MIPE4.0, CellTiter-Glo, qHTS (AID 1347062; cut-off not given, nearly all actives have AC50 up to about 27 µM;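 on AC50: cells exposed to compound for two days before readout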). Particulars: JHH-DIPG-1 viability, CellTiter-Glo ATP luminescence.
A short description of experiment [4]: growth inhibition of DIPG glioma cells, dose response, cell-based, SU-DIPG-IV, MIPE4.0, CellTiter-Glo, qHTS (AID 1347063; cut-off not given, nearly all actives have AC50 up to about 30 µM;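 further: compound exposure lasted 48 hours before the viability readout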). Particulars: SU-DIPG-IV viability, CellTiter-Glo ATP luminescence.
Experiment [5] in a line: SU-DIPG-VI glioma cell viability, MIPE4.0 library, CellTiter-Glo luminescence, qHTS (AID 1347066; cut-off not given, nearly all actives have AC50 up to about 30 µM;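 further: cells exposed to compound for 48 hours before readout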). The conditions noted are these: CellTiter-Glo ATP luminescence.
Experiment [6] in a line: JHH-DIPG-1 glioma cell viability, MIPE5.0 library, CellTiter-Glo luminescence, qHTS (AID 1347067; cut-off not given, nearly all actives have AC50 up to about 26 µM;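 further: cells exposed to compound for 48 hours before readout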). The conditions noted are these: JHH-DIPG-1 glioma viability, CellTiter-Glo ATP luminescence.
Experiment [7] can be described thus: SU-DIPG-XXV glioma cell viability, MIPE5.0 library, qHTS (AID 1347068; cut-off not given, nearly all actives have IC50 up to about 30 µM). (In general: Quantitative high-throughput screening tests each substance at several concentrations.)
Experiment [8] is described as follows: growth inhibition of DIPG glioma cells, dose response, cell-based, SU-DIPG-XIII, MIPE5.0, CellTiter-Glo, qHTS (AID 1347064; cut-off not given, nearly all actives have AC50 up to about 23 µM;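 further: cells exposed to compound for 48 hours before the viability read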). The conditions noted are these: SU-DIPG-XIII viability, CellTiter-Glo ATP luminescence.
A short description of experiment [9]: viability loss in pontine glioma line – cell-based, SU-DIPG-XXV, MIPE5.0, CellTiter-Glo, qHTS, dose response (AID 1347065; cut-off not given, nearly all actives have AC50 up to about 26 µM;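 further: cells exposed to compound for 48 hours before ATP readout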). The conditions noted are these: CellTiter-Glo ATP luminescence.
Experiment [10] in a line: sensitizers of A549 cells to miR-34 induction, primary screen, imaging, A549 dox-inducible miR-34, nuclei and caspase counts (AID 1347080;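 active means compounds whose cell count with miR-34 switched on is under 0.7 times the count with it off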). The conditions noted are these: A549 miR-34 inducible, Hoechst nuclei count, 48 h.
A short description of experiment [11]: survival rescue of mitochondrial mutant cells in low glucose, primary screen, MELAS cybrids, Rieske KO mouse fibroblasts, CellTiter-Glo (AID 1508586;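 active means mean z-score across replicates of 1.96 or higher in either the MELAS or the Rieske mutant cell line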;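 further: z relative to plate mean and SD of compound and empty wells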).
The nature of experiment [12]: modifiers of HSF1 nuclear foci, imaging, Selleck Cancer Library (AID 1347162; in the data active means plate-normalised HSF1 focus index below about 0.46). The conditions noted are these: human cells, at 10 µM; SSMD: measured here: HSF1 foci SSMD mean; cell count: measured here: cell number; plate-normalised HSF1 focus index: stronger effect = lower value.
Experiment [13] can be described thus: ovarian cancer cell viability with rucaparib, profiling panel, oncology-focused library, rucaparib conditional (AID 1508598). Particulars: patient-derived ovarian cancer cells, CellTiter-Glo viability, 144 h, stronger effect = lower value.
[14] abbreviates: stronger effect = lower value, cell number ratio, induced over uninduced.
Where [15] appears, read: measured here: relative caspase fold change +Dox/-Dox.
[16] abbreviates: measured here: total cells with miR-34 induction, stronger effect = lower value.
Setting [17] is: measured here: total cells without miR-34 induction.
Where [18] appears, read: MELAS cybrid survival, CellTiter-Glo 48 h, stronger effect = higher value.
The mark [19] stands for this setting: Rieske KO mouse fibroblast survival, CellTiter-Glo 72 h.

`CCCCCCCCCCCCCCCC(=O)O[C@@H]1[C@@H](O)[C@@H](O)[C@@H]([C@H](NC(=O)[C@@H]2C[C@@H](CCC)CN2C)[C@H](C)Cl)O[C@@H]1SC`: the compound was called inactive in [1], in experiment [2], in [3], in [4], in experiment [5] and in experiment [7]. In experiment [6], the AC50 was 10.5 µM (active).
`Cc1cc(C(=O)NOCCO)c(Nc2ccc(I)cc2F)n(C)c1=O`: the AC50 in experiment [1] was 0.166 µM (active); in [2], 0.132 µM (active); in [3] it was 0.105 µM (active); in experiment [8], 0.132 µM (active); in [9], 0.295 µM (active); in [6], 0.059 µM (active). For the same compound, the fold change in [10] (setting [14]) is 1.09 (inactive); in experiment [10] (setting [15]) it was 0.434. Further, the cell count in experiment [10] (setting [16]) worked out at 3770; in experiment [10] (setting [17]) it was 3450. Besides, the z-score in [11] (setting [18]) is -0.704 (inactive); in [11] (setting [19]), -1.56.
Regarding `CC(C)(C)OC(=O)CN(Cc1ccc(Cl)cc1)Cc1ccc([N+](=O)[O-])s1`, the figures for the AC50 in experiment [1], in experiment [8] and in [9] were 18.6 µM (active), 16.6 µM (active) and 11.8 µM (active), respectively. Further, the compound was called inactive in experiment [2], in [3], in experiment [5] and in experiment [7].
Turning to `CCc1cccc(CC)c1NC(=O)N1Cc2[nH]nc(NC(=O)c3ccc(N4CCN(C)CC4)cc3)c2C1`, the AC50 in experiment [1] is 0.934 µM (active); in [2] it was 14.8 µM (active); in experiment [8] it was 2.09 µM (active); in experiment [9], 0.661 µM (active). The outcome in experiment [3] and in experiment [5] was inactive. Besides, the fold change was 1 (inactive) in [10] (setting [14]) and 0.697 in experiment [10] (setting [15]). Also, the results for the cell count in experiment [10] (setting [16]) and in [10] (setting [17]) were 2360 and 2350, respectively. Further, the z-score in experiment [11] (setting [18]) is -0.115 (inactive); in [11] (setting [19]), -0.878.
Consider `Cc1ccc(NC(=O)c2cccc(C(C)(C)C#N)c2)cc1Nc1ccc2ncn(C)c(=O)c2c1`, for which the AC50 in [1] is 2.09 µM (active); in experiment [2] it was 4.18 µM (active); in [3], 5.9 µM (active); in [8], 1.48 µM (active); in [9] it was 7.42 µM (active); in experiment [6] it was 0.934 µM (active). Besides, in experiment [5], the compound was classed as inactive. Moreover, the fold change is 0.944 (inactive) in experiment [10] (setting [14]) and 1.09 in experiment [10] (setting [15]). In addition, the values for the cell count in [10] (setting [16]), in experiment [10] (setting [17]) and in [12] were 5830, 6180 and 7560, respectively. This compound also came in with an SSMD in experiment [12] of 3.15. Further, the plate-normalised HSF1 focus index in experiment [12] is 1.12 (inactive). Further, the z-score was 0.493 (inactive) in [11] (setting [18]) and -1.35 in experiment [11] (setting [19]). The viability is 126% (inactive) in experiment [13] (at 0.000305 µM, OCI-C5x cells, with rucaparib 10 µM, 100% = cells with rucaparib alone); 104% (inactive) in experiment [13] (at 0.000305 µM, OCI-C5x cells, without rucaparib); 95.5% (active) in [13] (at 0.000305 µM, OCI-P5x cells, with rucaparib 20 µM, 100% = cells with rucaparib alone); 90.4% (active) in experiment [13] (at 0.000305 µM, OCI-P5x cells, without rucaparib); 129% (inactive) in experiment [13] (at 0.00122 µM, OCI-C5x cells, with rucaparib 10 µM, 100% = cells with rucaparib alone); 115% (inactive) in [13] (at 0.00122 µM, OCI-C5x cells, without rucaparib). For the same compound, the viability is 107% (inactive) in experiment [13] (at 0.00122 µM, OCI-P5x cells, with rucaparib 20 µM, 100% = cells with rucaparib alone); 95.5% (active) in experiment [13] (at 0.00122 µM, OCI-P5x cells, without rucaparib); 128% (inactive) in experiment [13] (at 0.00488 µM, OCI-C5x cells, with rucaparib 10 µM, 100% = cells with rucaparib alone); 109% (inactive) in [13] (at 0.00488 µM, OCI-C5x cells, without rucaparib); 107% (inactive) in experiment [13] (at 0.00488 µM, OCI-P5x cells, with rucaparib 20 µM, 100% = cells with rucaparib alone); 99.1% (active) in [13] (at 0.00488 µM, OCI-P5x cells, without rucaparib). Further, the viability in [13] (at 0.0195 µM, OCI-C5x cells, with rucaparib 10 µM, 100% = cells with rucaparib alone) was 116% (inactive); in experiment [13] (at 0.0195 µM, OCI-C5x cells, without rucaparib) it was 124% (inactive); in experiment [13] (at 0.0195 µM, OCI-P5x cells, with rucaparib 20 µM, 100% = cells with rucaparib alone), 109% (inactive); in [13] (at 0.0195 µM, OCI-P5x cells, without rucaparib) it was 95% (active); in experiment [13] (at 0.0781 µM, OCI-C5x cells, with rucaparib 10 µM, 100% = cells with rucaparib alone) it was 115% (inactive); in experiment [13] (at 0.0781 µM, OCI-C5x cells, without rucaparib) it was 121% (inactive). Moreover, the viability is 84.1% (active) in experiment [13] (at 0.0781 µM, OCI-P5x cells, with rucaparib 20 µM, 100% = cells with rucaparib alone); 82.8% (active) in [13] (at 0.0781 µM, OCI-P5x cells, without rucaparib); 112% (inactive) in experiment [13] (at 0.313 µM, OCI-C5x cells, with rucaparib 10 µM, 100% = cells with rucaparib alone); 125% (inactive) in [13] (at 0.313 µM, OCI-C5x cells, without rucaparib); 68.7% (active) in [13] (at 0.313 µM, OCI-P5x cells, with rucaparib 20 µM, 100% = cells with rucaparib alone); 85.5% (active) in experiment [13] (at 0.313 µM, OCI-P5x cells, without rucaparib). Moreover, the viability in experiment [13] (at 1.25 µM, OCI-C5x cells, with rucaparib 10 µM, 100% = cells with rucaparib alone) was 108% (inactive); in [13] (at 1.25 µM, OCI-C5x cells, without rucaparib) it was 127% (inactive); in experiment [13] (at 1.25 µM, OCI-P5x cells, with rucaparib 20 µM, 100% = cells with rucaparib alone) it was 73.2% (active); in experiment [13] (at 1.25 µM, OCI-P5x cells, without rucaparib) it was 81.8% (active); in experiment [13] (at 5 µM, OCI-C5x cells, with rucaparib 10 µM, 100% = cells with rucaparib alone) it was 127% (inactive); in experiment [13] (at 5 µM, OCI-C5x cells, without rucaparib) it was 140% (inactive). For the same compound, the viability in experiment [13] (at 5 µM, OCI-P5x cells, with rucaparib 20 µM, 100% = cells with rucaparib alone) is 67.4% (active); in [13] (at 5 µM, OCI-P5x cells, without rucaparib) it was 22.1% (active).
